We go through 25 compounds from PubChem BioAssay AID588466 (NMMLSC, 2011).

The campaign covered roughly 2,100 compounds. About 30 (1%) were called active. Not all results are given here. A number with no mark means an inactive call.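 How the source made its calls: active means compounds whose mean binding response over two repeats is below 75% of the DMSO control; inactive means the rest.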

This test deals with Desmoglein-3 (Homo sapiens) (UniProt P32926). Description: blockers of pemphigus antibody–desmoglein-3 interaction – biochemical, cherry pick 1, bead-based, flow cytometry, confirmation (AID 588466).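 Further: 100% = 2% DMSO vehicle and 0% = excess soluble DSG3 blocking control.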 The settings on record: Protein G beads with DSG3, scFv-GFP binding, at 10 µM, stronger effect = lower value. A general note: In flow cytometry, cells or beads pass a laser one at a time.
Desmoglein-3 (Homo sapiens), sequence (P32926 whole entry, looked up): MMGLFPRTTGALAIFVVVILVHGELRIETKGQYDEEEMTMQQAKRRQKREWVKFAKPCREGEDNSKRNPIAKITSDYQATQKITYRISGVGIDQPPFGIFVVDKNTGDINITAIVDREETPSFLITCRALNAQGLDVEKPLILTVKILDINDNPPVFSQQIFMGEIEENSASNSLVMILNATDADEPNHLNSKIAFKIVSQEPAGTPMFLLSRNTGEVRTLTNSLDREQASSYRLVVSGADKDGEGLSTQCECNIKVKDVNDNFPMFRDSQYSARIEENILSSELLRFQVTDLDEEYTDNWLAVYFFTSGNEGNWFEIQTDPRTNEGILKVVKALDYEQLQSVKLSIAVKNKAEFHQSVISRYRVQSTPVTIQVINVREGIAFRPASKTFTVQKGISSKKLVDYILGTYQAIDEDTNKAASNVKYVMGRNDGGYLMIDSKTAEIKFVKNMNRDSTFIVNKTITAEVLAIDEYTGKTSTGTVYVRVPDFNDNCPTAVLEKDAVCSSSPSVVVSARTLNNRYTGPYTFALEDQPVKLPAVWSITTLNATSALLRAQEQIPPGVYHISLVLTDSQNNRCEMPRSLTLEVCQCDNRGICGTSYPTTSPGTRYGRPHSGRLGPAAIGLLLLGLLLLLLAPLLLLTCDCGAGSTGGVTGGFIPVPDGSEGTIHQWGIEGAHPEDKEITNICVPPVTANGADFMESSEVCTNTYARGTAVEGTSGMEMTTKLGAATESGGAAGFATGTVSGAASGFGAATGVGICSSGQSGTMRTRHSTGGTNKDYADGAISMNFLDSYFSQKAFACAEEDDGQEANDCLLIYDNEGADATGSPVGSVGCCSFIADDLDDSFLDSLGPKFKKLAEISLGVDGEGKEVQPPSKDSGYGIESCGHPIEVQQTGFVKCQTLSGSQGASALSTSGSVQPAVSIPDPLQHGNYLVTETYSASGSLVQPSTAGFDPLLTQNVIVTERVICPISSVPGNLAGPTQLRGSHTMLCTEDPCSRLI
`CN(Cc1cc2ccccc2[nH]c1=O)S(C)(=O)=O`: the binding response (% of DMSO) is 100%.
The result for `COc1ccc(CN(CCN(C)C)Cc2ccccc2)c(OC)c1` reads 101%.
Then `Cc1ccc(NC(=O)COc2ccc3c(c2)OCO3)c(C)c1`, with 103%.
Then `COc1ccc(-c2csc(NC(=O)c3cc(C)on3)c2C#N)cc1OC`, with 97.8%; and `COc1ccc(-c2nc(C#N)c(NCc3ccccc3Cl)o2)cc1`, with 89.4%.
With `Cc1ccc(N2CCN(S(=O)(=O)c3nnc(NC(=O)c4ccccc4)s3)CC2)cc1`, the binding response (% of DMSO) is 98.7%.
Then `COc1cccc(C(=O)NCCn2ccc3ccccc32)c1`, with 112%; and `Nc1nc(SCc2nnc(SCC(=O)O)n2-c2ccccc2)nc2sc3c(c12)CCCC3`, with 106%; and `Cc1ccc(NC(=O)COc2ccc3c(c2)OCO3)c(Cl)c1`, with 98.1%.
For `Cc1ccc(NS(=O)(=O)c2ccc3c(c2)n(C)c(=O)n3C)cc1`, the binding response (% of DMSO) is 100%.
Then `CCc1nnc(NC(=O)CCN(c2ccc(C)cc2)S(=O)(=O)c2ccccc2)s1`, with 103%.
Then `CCc1ccc(Cn2nnc(C(=O)Nc3ccc(OC)cc3OC)c2N)cc1`, with 96.2%; and `Cc1ccccc1NC(=O)Nc1nc2ccc(S(C)(=O)=O)cc2s1`, with 89.9%; and `COc1ccc(NC(=O)NN2CCN(C)CC2)c(OC)c1`, with 99.8%.
The result for `COc1ccc(C(=O)NCc2nnc(SCC(=O)N3CCc4ccccc43)n2C2CCCCC2)cc1` reads 91%; that for `COc1ccc(CCN2C(=O)C(Oc3ccccc3C)C2c2ccc3c(c2)OCO3)cc1OC` (stereo not given), 101%.
As to `CCOc1ccc2nc(NC(=O)c3ccc(S(=O)(=O)N4CCOCC4)cc3)sc2c1`, the binding response (% of DMSO) is 77.7%.
The result for `CCN1C(=O)[C@H]2[C@@H](c3ccc(C)cc3)N3C(=O)N(c4ccc(OC)cc4)C(=O)[C@@]3(Cc3ccccc3)[C@H]2C1=O` reads 98.4%; that for `CC(=O)c1ccc(NC(=O)Cn2cnc(S(=O)(=O)N3CCc4ccccc43)c2)cc1`, 94.8%; that for `CCOC(=O)c1ccc(-c2nnc(-c3ccc(Cl)cc3Cl)o2)cc1`, 100%.
The result for `COc1ccc(NC(=O)c2cc(-c3ccc(C)o3)nc3ccccc23)cc1OC` reads 103%; that for `Cc1ccc(NC(=O)CN2C(=O)NC(Cc3c[nH]c4ccccc34)C2=O)cc1S(=O)(=O)N1CCCCC1` (stereo not given), 102%.
Then `Cc1nc2scc(C)n2c(=O)c1S(=O)(=O)NCc1ccc(F)cc1`, with 107%; and `CSCCC(NC(=O)C1CCC(C)CC1)C(=O)OCC(=O)c1ccc(Cl)cc1` (stereo not given), with 107%; and `Cc1ccc(-n2nc3c(c2NC(=O)c2ccc(Br)o2)CSC3)c(C)c1`, with 95.6%.
